In PubChem BioAssay AID1159580 (chemical genetic matrix, 2015):
Where “and” joins values, the source holds several entries; their conditions need not be identical. Identical values can stand only once. Hit rate of the full screen: of about 5,500 compounds, about 2,000 (36%) were called active. Inconclusive results (about 18%) are left out. Rule as the data show it: active = normalized growth mostly below about 0.91 (no sharp cut-off); inconclusive = no clear call, values can overlap the other calls; inactive = mostly above about 0.92. The list shows a part of the results.

Assay: chemical genetic growth profiling, strain panel (AID 1159580);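 also: tested at 20 µM; growth read once vehicle control cultures reached saturation at 30 °C; 1 = growth at the plate median or of vehicle wells; lower values mean less growth of the strain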
Settings: S. cerevisiae deletion strains, growth OD

Measured: normalized growth

CCOC(=O)C1=C[C@]2(CC)CCCN3CCc4c(n1c1ccccc41)[C@@H]32
inactive: locus YAL021C, strain ccr4, active compounds read low 1.03 | locus YAL026C, strain drs2, active compounds read low 1.02 | locus YAL030W, strain snc1, active compounds read low 1.03 | locus YBL061C, strain skt5, active compounds read low 1.02 | locus YBR009C, strain hhf1, active compounds read low 1.02 | locus YBR021W, strain FUR4, active compounds read low 1.02 | locus YBR023C, strain chs3, active compounds read low 1.03 | locus YBR171W, strain sec66, active compounds read low 1.02 | locus YBR229C, strain ROT2, active compounds read low 0.957 | locus YBR231C, strain swc5, active compounds read low 1.02 | locus YBR279W, strain paf1, active compounds read low 1.01 | locus YCL011C, strain gbp2, active compounds read low 1.03 | locus YCL016C, strain dcc1, active compounds read low 1.02 | locus YCL029C, strain bik1, active compounds read low 0.974 | locus YCL061C, strain MRC1, active compounds read low 1.02 | locus YCL069W, strain vba3, active compounds read low 1.02 | locus YCR088W, strain abp1, active compounds read low 1.02 | locus YDL005C, strain med2, active compounds read low 1.02 | locus YDL035C, strain GPR1, active compounds read low 0.977 | locus YDL040C, strain nat1, active compounds read low 1.03 | locus YDL074C, strain BRE1, active compounds read low 0.928 | locus YDL101C, strain DUN1, active compounds read low 0.957 | locus YDL134C, strain PPH21, active compounds read low 0.998 | locus YDL185W, strain tfp1, active compounds read low 0.985 | locus YDL192W, strain arf1, active compounds read low 0.975 | locus YDR001C, strain nth1, active compounds read low 1.03 | locus YDR069C, strain doa4, active compounds read low 1.05 | locus YDR101C, strain arx1, active compounds read low 0.969 | locus YDR137W, strain rgp1, active compounds read low 0.967 | locus YDR150W, strain NUM1, active compounds read low 0.984 | locus YDR159W, strain sac3, active compounds read low 1.02 | locus YDR162C, strain NBP2, active compounds read low 0.937 | locus YDR195W, strain ref2 1.07 | locus YDR297W, strain sur2, active compounds read low 1.02 | locus YDR318W, strain mcm21, active compounds read low 0.969 | locus YDR334W, strain swr1, active compounds read low 1.03 | locus YDR335W, strain msn5, active compounds read low 1.01 | locus YDR388W, active compounds read low 0.97 | locus YDR392W, strain spt3, active compounds read low 0.979 | locus YDR502C, strain sam2, active compounds read low 0.947 | locus YEL003W, strain gim4, active compounds read low 1.02 | locus YEL037C, strain rad23, active compounds read low 1.01 | locus YEL061C, strain CIN8 (second series), active compounds read low 1.04 | locus YEL061C, strain CIN8, active compounds read low 0.979 | locus YER015W, strain faa2, active compounds read low 1.03 | locus YER016W, strain bim1, active compounds read low 1.01 | locus YER110C, active compounds read low 0.975 | locus YER111C, strain swi4, active compounds read low 1.02 | locus YER155C, strain BEM2 (second series), active compounds read low 0.992 | locus YER155C, strain BEM2, active compounds read low 1.01 | locus YER167W, strain BCK2, active compounds read low 1 | locus YFR010W, strain ubp6, active compounds read low 1.03 | locus YGL078C, strain dbp3, active compounds read low 0.979 | locus YGL086W, strain mad1, active compounds read low 0.948 | locus YGL167C, strain pmr1, active compounds read low 1.01 | locus YGL173C, strain kem1, active compounds read low 1.04 | locus YGL227W, strain vid30, active compounds read low 1.03 | locus YGL240W, strain doc1, active compounds read low 1.03 | locus YGL248W, strain PDE1, active compounds read low 0.954 | locus YGL253W, strain hxk2, active compounds read low 1.03 | locus YGR135W, strain pre9, active compounds read low 1 | locus YGR252W, strain gcn5, active compounds read low 1.03 | locus YHR013C, strain ard1, active compounds read low 1.01 | locus YHR027C, strain rpn1, active compounds read low 1.03 | locus YHR030C, strain SLT2, active compounds read low 0.994 and 1.01 | locus YHR079C, strain IRE1 (second series), active compounds read low 0.985 | locus YHR079C, strain IRE1, active compounds read low 1.03 | locus YHR094C, strain hxt1, active compounds read low 0.977 | locus YHR129C, strain ARP1, active compounds read low 0.987 | locus YHR142W, strain chs7, active compounds read low 1.01 | locus YHR200W, strain rpn10, active compounds read low 0.979 | locus YIL066C, strain RNR3, active compounds read low 0.946 | locus YIL073C, strain SPO22, active compounds read low 1.02 | locus YIL125W, strain kgd1, active compounds read low 0.985 | locus YIR030C, strain dcg1, active compounds read low 0.981 | locus YJL092W, strain hpr5, active compounds read low 1.02 | locus YJL095W, strain BCK1 (second series), active compounds read low 1.01 | locus YJL095W, strain BCK1, active compounds read low 0.867 and 1.02 | locus YJL115W, strain asf1, active compounds read low 1.05 | locus YJL129C, strain trk1, active compounds read low 1.01 | locus YJL134W, strain LCB3, active compounds read low 0.991 | locus YJL154C, strain vps35, active compounds read low 1.01 | locus YJL164C, strain tpk1, active compounds read low 1.01 | locus YJL166W, strain qcr8, active compounds read low 1.02 | locus YJL168C, strain set2, active compounds read low 0.979 | locus YJL187C, strain SWE1 (second series), active compounds read low 0.927 | locus YJR043C, strain POL32, active compounds read low 0.941 | locus YJR066W, strain TOR1, active compounds read low 0.967
